Max dye-equivalent concentration data for 56 compounds are collected here from PubChem BioAssay AID589 (National Center for Advancing Translational Sciences (NCATS), 2007).

About 6,200 (11%) of roughly 59,000 compounds were called active. Not shown: some 9% with an inconclusive outcome. No stated cut-off is given here; in the data, active means max dye-equivalent concentration above about 10 nM; inconclusive means mostly about 1.1 nM to 9.6 nM; inactive means weaker than that. Only a selection was taken, and actives are over-represented in it overall.

A short description of the assay: qHTS Assay for Spectroscopic Profiling in 4-MU Spectral Region. The settings on record: compound autofluorescence, 340/450 nm, 4-MU equivalents; hits give high values. The method, boiled down: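 Compounds in 100 mM Tris, pH 8.0, incubated 15 min at room temperature, then fluorescence read at 340 nm excitation/450 nm emission. Signal converted to 4-MU dye-equivalent concentration using an on-plate six-point 4-MU standard curve.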
For the compound `COC(=O)c1ccccc1NC(=O)Cn1nc(C(F)(F)F)c2c1CCC2`, the max dye-equivalent concentration entry was “inactive”.
Consider `Cc1ccc(N(C(=O)CC2NC(=O)NC2=O)C2(C(=O)NC3CCCC3)CCCCC2)cc1` (stereo unspecified), for which the max dye-equivalent concentration entry was “inactive”.
The value for `Cc1cccc(-n2c(N)c(C(=O)N3CCN(C)CC3)sc2=S)c1` was “inactive”; that for `Cc1cc(C)c(NC(=O)CS(=O)CC(=O)Nc2cccnc2)c(C)c1` (stereo unspecified) was “inactive”.
Consider `CC(=O)c1cccc(NC(=O)N2CCCC2C(=O)NCCC(C)C)c1` (stereo unspecified), for which the max dye-equivalent concentration result is “inactive”.
Then `Cc1noc(C)c1-c1cc(NCc2cccnc2)ncn1`, with “inactive”; and `COC(=O)Cc1csc(Nc2c(C)n(C)n(-c3ccccc3)c2=O)n1`, with “inactive”.
Turning to `Cc1c(NC(=O)c2cccnc2)c(=O)n(-c2ccccc2)n1C`, the max dye-equivalent concentration entry is “inactive”.
As to `OCCCN1c2ccccc2Nc2nnc(-c3ccccc3)cc21`, the max dye-equivalent concentration was 94 nM (active).
For the compound `O=C(Nc1ccc(NC(=O)c2cccs2)cn1)c1ccco1`, the max dye-equivalent concentration result was “inactive”.
With `COCCN(C(=O)CCC(=O)Nc1ccccn1)C(C(=O)NCCC(C)C)c1ccc(OC)cc1` (stereo unspecified), the max dye-equivalent concentration result was “inactive”.
In the case of `COc1cc([C@H]2c3cc4c(cc3[C@@H](O[C@@H]3O[C@H]5CO[C@@H](C)O[C@]5(O)C[C@H]3O)[C@@H]3COC(=O)[C@H]23)OCO4)cc(OC)c1O`, the max dye-equivalent concentration entry was “inactive”.
Then `O=C(Nc1cc(N2CCOCC2)ncn1)NC1(C(F)(F)F)Oc2ccc(Cl)cc2O1` (stereo unspecified), with “inactive”.
Consider `COc1ccc(-c2n[nH]c(C)c2-c2ccc(OC)c(OC)c2)c(O)c1`, for which the max dye-equivalent concentration result is “inactive”.
The value for `NC(=O)CSc1c[nH]c2ccccc12` was “inactive”; that for `O=C(Nc1nncs1)c1ccccc1NS(=O)(=O)c1cccs1` was 530 nM (active).
Regarding `Cc1ccc(C(=O)N(CN2CCCC2=O)c2ccc(F)cc2)cc1`, the max dye-equivalent concentration entry is “inactive”.
As to `COc1cc(-c2nn3c(-c4cccc(C)c4)nnc3s2)cc(OC)c1OC`, the max dye-equivalent concentration is 1900 nM (active).
The value for `Cc1ccccc1N1C(=O)C2ON(c3ccccc3)C(c3ccncc3)C2C1=O` (stereo unspecified) was “inactive”; that for `O=C(c1csnn1)N1CCC2(CCN(Cc3nccs3)CC2)CC1` was “inactive”.
The value for `COc1ccc(OC)c(NC(=O)CSc2nc3cccnc3n2C)c1` was “inactive”; that for `O=C(Nc1ccc(-c2nnc(-c3ccccc3)o2)cc1)c1ccc(Br)o1` was 37 nM (active).
Then `CC(=O)c1cc2c(cc1N)OCO2`, with “inactive”; and `O=C(CN1CCOCC1)N1CCCc2c1c(=O)oc1ccc(OCc3ccccc3)cc21`, with 45 nM (active).
Take `Cc1cccc(CNc2ccnc(-c3cccnc3)n2)c1`: the max dye-equivalent concentration result is “inactive”.
In the case of `COc1ncnc2c1N=C1CC(C)(C)CC(N)=C1S2`, the max dye-equivalent concentration result is “inactive”.
`CCOc1cccc(NC(=O)C2CCCN(S(=O)(=O)c3ccc(OC)cc3)C2)c1` (stereo unspecified): the max dye-equivalent concentration entry was “inactive”.
The value for `Cc1ccc2c(NC(=O)C3CC3)cccc2n1` was “inactive”; that for `O=C(NCC(F)(F)F)Nc1nnc(C(F)(F)F)s1` was “inactive”.
The value for `CCOc1ccc(NC(=O)N(CCC(C)C)C(C)c2ccco2)cc1` (stereo unspecified) was “inactive”; that for `Nc1ncc(-c2cc3ccccc3oc2=O)s1` was “inactive”.
The value for `CC[C@]1(O)C[C@@H]2CN(CCc3c([nH]c4ccccc34)[C@@](C(=O)OC)(c3cc4c(cc3OC)N(C)[C@H]3[C@@](O)(C(=O)OC)[C@H](OC(C)=O)[C@]5(CC)C=CCN6CC[C@]43[C@@H]65)C2)C1` was 47 nM (active); that for `CCn1c(COc2cccc(OC)c2)nnc1SCC(=O)N1CCOCC1` was “inactive”; that for `CC(C)Cn1c(N)c(C(=O)NCc2cccs2)c2nc3ccccc3nc21` was 280 nM (active).
For the compound `N#CNC1=NCN(CCc2ccccc2)CN1`, the max dye-equivalent concentration result is “inactive”.
Then `COCc1[nH]nc2c1C(C1C=CCCC1)C(C#N)=C(N)O2` (stereo unspecified), with “inactive”; and `CCCn1c(SCC(N)=O)nnc1C(C)C`, with “inactive”.
Then `C[N+](C)(CCCCCC[N+](C)(C)CCCN1C(=O)c2cccc3cccc(c23)C1=O)CCCN1C(=O)c2cccc3cccc(c23)C1=O`, with 260 nM (active); and `CCc1ccc(-c2nnn(Cc3nc4ccccc4s3)n2)cc1`, with “inactive”.
Then `Cc1nn2c3cc(N4CCOCC4)ccc3nc2c2ccccc12`, with “inactive”; and `CC1CN(C2CCCCC2)c2nc3c(c(=O)n(C)c(=O)n3C)n2C1` (stereo unspecified), with “inactive”.
In the case of `CC(=O)Nc1ccc(S(=O)(=O)Nc2cccc(NC(=O)C(C)(C)C)c2)cc1`, the max dye-equivalent concentration entry is “inactive”.
For `COCCCNC(=O)c1ccc(CNS(=O)(=O)c2ccc(NC(C)=O)cc2)cc1`, the max dye-equivalent concentration result is “inactive”.
Then `COc1ccc(OCc2ccc(-c3nc4ccccc4c(=O)n3N)o2)cc1`, with “inactive”; and `COc1cc2nc(N3CCN(C(=O)[C@@H]4CCCO4)CC3)nc(N)c2cc1OC`, with 890 nM (active); and `CCCCCCC(=O)N(O)C1CC(=O)N(c2ccccc2)C1=O` (stereo unspecified), with “inactive”.
The value for `Cn1c(=O)c2c(ncn2CC(=O)N2CCN(c3ccccc3)CC2)n(C)c1=O` was “inactive”.
Turning to `Cc1cccc(NC(=O)CSc2nnc(CCCCCNC(=O)OC(C)(C)C)o2)c1C`, the max dye-equivalent concentration entry is “inactive”.
Then `O=C(c1ccco1)N1CCN(C(=O)C2c3ccccc3Oc3ccccc32)CC1`, with “inactive”; and `CC1(C)S[C@@H]2[C@@H](NC(=O)[C@@H](N)c3ccccc3)C(=O)N2[C@H]1C(=O)O`, with 44 nM (active); and `Oc1ccc2nc(Cc3ccccc3)[nH]c2c1`, with “inactive”.
For `O=C(NCc1ccco1)c1cc2sccc2n1Cc1ccc(F)cc1`, the max dye-equivalent concentration entry is “inactive”.
With `Cn1cccc1C(=O)NC(=O)COC(=O)Cc1coc2ccc3ccccc3c12`, the max dye-equivalent concentration is 30 nM (active).
Take `CCCCC(CCC(=O)Nc1ccc(C(=O)OCC)cc1)C(=O)O` (stereo unspecified): the max dye-equivalent concentration entry was “inactive”.
The value for `CCC(=O)Nc1ccc2c(c1)nc(CCN1CCN(C)CC1)n2C` was “inactive”; that for `CC1CCc2c(sc3c2C2=NS(=O)(=O)CCN2C=N3)C1` (stereo unspecified) was 26 nM (active).
